ChEMBL document CHEMBL1201862, “PubChem BioAssay data set” (2004)
Among all 410,000 compounds or so, about 5,100 (1.2%) were called active. Inconclusive results (about 8%) are left out. The calls are words filed in the database; no cut-off is given here. This excerpt belongs to a sample that is enriched for actives.

Experiment: High Throughput Screening for Foot and Mouth Disease Virus Antivirals.
Type: functional
Settings: read-out: Potency

Compound	AC50
CN(C)CCNC(=O)C1CCN(Cc2cc3ccccc3n2Cc2ccccc2)CC1	398 µM (active)
